Screening results deposited in PubChem BioAssay by National Center for Advancing Translational Sciences (NCATS).
Only some compounds are listed: those with a hit (about 12% of all), similar ones and a draw of the others.
PI5P4K alpha inh = PI5P4K alpha (human) kinase inhibition. PI5P4Kalpha enzyme, ADP-Glo luminescence, 60 min; hits give low values. max response, %. actives 1.2% (n = 330,000). AID 652105; active = max response of -50% or lower; inconclusive = between -30% and -50%; inactive = -30% or higher; also: value at the top dose of about 77 µM; % is scaled to controls: 0 for no effect and ±100 for the full control effect
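Reactions run in 0.038 M HEPES pH 7.4, 0.28 mM EGTA, 0.1% CHAPS and 5% DMSO, with PI5P4Kalpha, substrate, compound and 5 microM ATP final, one hour at room temperature. Readout is ADP-Glo luminescence.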
G9a block = blocks human histone lysine methyltransferase G9a; Q96KQ7; G9a H3K9 monomethylation, AlphaScreen, 2 h; Potency, µM (doses to about 102 µM), without a hit: at the highest dose activity, negative = inhibition, actives largely listed as inhibitors; actives 8.8% (n = 350,000); also: potency is read from the fitted curve at half-maximal effect; % is scaled to controls: 0 for no effect and ±100 for the full control effect; nearly all actives have a fitted effect of over 75% in size
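AlphaScreen read-out: biotin-H3K9 peptide (500 nM) methylation by 20 nM enzyme with 20 uM SAM, 2 h at room temperature after 15 min compound preincubation; anti-monomethyl H3K9 antibody plus donor/acceptor beads, 10 min dark.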
HP1b binding inh = blocks HP1-beta chromodomain binding to methylated histone tails; actives 0.56% (n = 390,000); Potency, µM (titrated, usually from 114 µM), for the others: top-dose activity change, negative = inhibition, most hits filed as inhibitors; AlphaScreen HP1-beta / biotin-H3K9me3 peptide binding; also: potency is read from the fitted curve at half-maximal effect; nearly all actives have a fitted effect of over 70% in size
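AlphaScreen: HP1-beta (50 nM) preformed 30 min with biotin-H3(1-18)K9me3 peptide (50 nM) in PBS pH 7.4, 0.01% Tween-20. Compound added for 30 min at RT, then streptavidin donor/nickel chelate acceptor beads (10 ug/mL) for 30 min.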
BAZ2B block = inhibitors of human BAZ2B bromodomain; AID 504333; Q9UIF8; Potency, µM (series often up to 114 µM), without a hit: at the top dose activity change, negative = inhibition, hits mostly inhibitors; actives 4.4% (n = 360,000); AlphaScreen BAZ2B-H3K14Ac peptide displacement; also: potency is read from the fitted curve at half-maximal effect; % is scaled to controls: 0 for no effect and ±100 for the full control effect; nearly all actives have a fitted effect of over 60% in size
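Compounds, titrated to a top concentration of 110 uM, were incubated 30 min at room temperature with preformed BAZ2B/acetyl-K14 H3 peptide complex (50 nM each). Proximity signal was measured by AlphaScreen after 20 min with beads.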
JMJD2A Tudor inh = inhibitors of human JMJD2A Tudor domain | O75164 | AlphaScreen JMJD2A-Tudor / H3K4me3 peptide binding | Potency, µM (series often up to 114 µM), without a hit: top-dose activity change, negative = inhibition, actives largely listed as inhibitors | actives 4.4% (n = 390,000) | AID 504339; also: potency is read from the fitted curve at half-maximal effect; % is scaled to controls: 0 for no effect and ±100 for the full control effect; nearly all actives have a fitted effect of over 50% in size
PLK1 PBD block = blocks phosphopeptide binding to human PLK1 polo-box domain | actives 2.8% (n = 360,000) | Plk1 PBD binding of FITC phosphopeptide, fluorescence polarization | AID 720504 | P53350 | Potency, µM, inactives show max response, negative = inhibition, usual class: inhibitors; also: potency is read from the fitted curve at half-maximal effect; series mostly up to about 57 µM; % is scaled to controls: 0 for no effect and ±100 for the full control effect; nearly all actives have a fitted effect of over 65% in size
Target sequence (P53350 whole entry, looked up, the tested form may be a part): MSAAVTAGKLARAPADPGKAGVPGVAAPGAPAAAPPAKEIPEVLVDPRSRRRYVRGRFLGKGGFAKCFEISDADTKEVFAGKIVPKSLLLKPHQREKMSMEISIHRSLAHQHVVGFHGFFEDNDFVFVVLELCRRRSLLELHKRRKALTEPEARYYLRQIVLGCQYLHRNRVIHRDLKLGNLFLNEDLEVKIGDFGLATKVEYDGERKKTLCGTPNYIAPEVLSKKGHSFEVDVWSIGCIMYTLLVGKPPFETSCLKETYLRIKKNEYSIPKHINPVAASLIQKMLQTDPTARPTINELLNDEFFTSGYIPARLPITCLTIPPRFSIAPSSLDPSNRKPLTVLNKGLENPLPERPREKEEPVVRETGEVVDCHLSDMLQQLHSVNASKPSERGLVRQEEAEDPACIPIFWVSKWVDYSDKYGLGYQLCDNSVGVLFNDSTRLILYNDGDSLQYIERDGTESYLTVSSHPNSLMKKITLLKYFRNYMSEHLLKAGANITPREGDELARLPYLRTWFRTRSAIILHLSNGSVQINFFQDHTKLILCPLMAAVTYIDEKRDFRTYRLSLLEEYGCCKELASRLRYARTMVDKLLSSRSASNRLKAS
* hit, by the source's call; [ ] = another dose, or the depositor's remark. Unless noted, calls follow the shape of the dose curve; as a rule, active = well fitted curve in the direction sought with a large enough effect; inconclusive = small, poorly fitted or top-dose-only effect, or another doubt; inactive = no such curve, though single readings can be large; an effect the other way counts as inactive or inconclusive.

CN(CCOc1ccccc1)CC(=O)Nc1ccc(Cl)c(S(=O)(=O)N(C)C)c1 was read as PI5P4K alpha inh 1, G9a block 8.9µM*, HP1b binding inh -7%, JMJD2A Tudor inh 2.8µM* and PLK1 PBD block -4%.
Screening CC(NC(=O)c1ccc(N(C)C)c([N+](=O)[O-])c1)c1ccc(-n2ccnc2)cc1 (configuration not stated) returned PI5P4K alpha inh 4, G9a block 79µM*, HP1b binding inh -7%, BAZ2B block inconclusive, JMJD2A Tudor inh inconclusive and PLK1 PBD block -9%.
Screening CN(C)c1ccc(NS(=O)(=O)c2ccc(-c3csnn3)cc2)cc1 returned PI5P4K alpha inh -7, G9a block 40µM*, HP1b binding inh inconclusive, BAZ2B block 56µM*, JMJD2A Tudor inh 50µM* and PLK1 PBD block -12%.
Screening Cc1cccn2c(=O)c(C(=O)N3CCN(c4ccc(Cl)cc4)CC3)cnc12 returned G9a block 4%[59 µM], HP1b binding inh -15%, BAZ2B block -13% and JMJD2A Tudor inh -19%.
Screening Cc1nc2sc(C(c3ccco3)N3CCc4ccccc4C3)c(O)n2n1 (configuration not stated) returned HP1b binding inh -6%, JMJD2A Tudor inh 56µM* and PLK1 PBD block inconclusive.
For O=C(Nc1cccc(S(=O)(=O)N2CCCCC2)c1)C1CCCN1S(=O)(=O)c1ccccc1F (configuration not stated) the results were PI5P4K alpha inh 0, G9a block -14%[59 µM], HP1b binding inh 0%, BAZ2B block 5%, JMJD2A Tudor inh -24% and PLK1 PBD block -8%.
`COc1ccc(-n2c(Cc3cccn3C)nnc2SCC(=O)NCc2ccco2)cc1` gave PI5P4K alpha inh 4, G9a block inconclusive, HP1b binding inh inconclusive, BAZ2B block inconclusive, JMJD2A Tudor inh inconclusive and PLK1 PBD block inconclusive.
Screening Cc1ccc(S(=O)(=O)N(Cc2n[nH]c(=S)n2-c2ccccc2)c2cccc(Cl)c2)cc1 returned PI5P4K alpha inh -7, HP1b binding inh 21%, BAZ2B block inconclusive, JMJD2A Tudor inh -13% and PLK1 PBD block 0%.
CS(=O)(=O)NN1C(=O)c2ccccc2NC1c1ccccc1 (configuration not stated) was read as PI5P4K alpha inh 4, G9a block -28%, HP1b binding inh 0%, BAZ2B block 11%, JMJD2A Tudor inh -17%[11.4 µM] and PLK1 PBD block -25%.
`COc1cccc(S(=O)(=O)N2CCN(S(=O)(=O)c3ccc4c(c3)OCCO4)CC2)c1` gave JMJD2A Tudor inh -15%.
For O=C(CNc1ccc(Cl)c(C(F)(F)F)c1)N1CCN(S(=O)(=O)c2ccccc2)CC1 the results were PI5P4K alpha inh -2, HP1b binding inh -33%, JMJD2A Tudor inh 79µM* and PLK1 PBD block -7%.
`c1cn(-c2ccnc(-c3ccc4c(c3)OCO4)n2)cn1` gave G9a block -9%[0.501 µM].
`Cc1nnc(NS(=O)(=O)c2ccc(N)cc2)s1` gave PI5P4K alpha inh 9, G9a block 0%[59 µM], HP1b binding inh 39%, BAZ2B block 3%, JMJD2A Tudor inh -10% and PLK1 PBD block -5%.
For COc1ccc(Nc2nc(Cl)nc(N3CCN(c4ccc(OC)cc4)CC3)n2)cc1 the results were G9a block inconclusive and BAZ2B block 8.9µM*.
Screening O=C(O)CCc1ccc(-c2ccccc2)n1-c1cccc(O)c1 returned G9a block inconclusive, HP1b binding inh -6%, BAZ2B block -35%, JMJD2A Tudor inh inconclusive and PLK1 PBD block -16%.
For COc1cccc(C(=O)NC(=S)Nc2ccccc2N2CCOCC2)c1 the results were PI5P4K alpha inh 8, G9a block 66%, HP1b binding inh inconclusive, BAZ2B block -1%, JMJD2A Tudor inh inconclusive and PLK1 PBD block 1%.
Screening Cc1cccc(NC(=O)CCC(=O)N2CCOCC2)n1 returned PI5P4K alpha inh 7, G9a block 0%[12.7 µM], HP1b binding inh 40%, BAZ2B block -3%, JMJD2A Tudor inh 0% and PLK1 PBD block 2%.
`COC(=O)c1cccc(CN2C(=O)C(C)Oc3ccc(C)cc32)c1` (configuration not stated) gave PI5P4K alpha inh -1 and PLK1 PBD block -6%.
Cc1ccc2c(c1)c1c(c(=O)n(-c3ccccc3)c(=O)n1Cc1ccccc1C)n2C was read as G9a block -7%[59 µM], HP1b binding inh 34%, BAZ2B block -11% and JMJD2A Tudor inh -19%.
Screening Cc1cc(O)c(C(=O)/C=C/c2ccccc2O)c(=O)o1 returned PI5P4K alpha inh -6, G9a block 50µM*, HP1b binding inh 2%, BAZ2B block inconclusive, JMJD2A Tudor inh inconclusive and PLK1 PBD block 21µM*.
Screening CCc1ccc(S(=O)(=O)N2CC(=O)Nc3ccccc32)cc1 returned G9a block 27%[59 µM], HP1b binding inh 17%, BAZ2B block -5%, JMJD2A Tudor inh -17% and PLK1 PBD block -3%.
`COC(=O)C1CCN(CC(=O)Nc2ccc3c(c2)OCCO3)CC1` gave PI5P4K alpha inh 0, HP1b binding inh 11%[57 µM], JMJD2A Tudor inh -3% and PLK1 PBD block -5%.
`COc1ccc(C(OCC(O)CNCCc2ccccc2)c2ccc(OC)cc2)cc1` (configuration not stated) gave PI5P4K alpha inh -3, G9a block 6%[0.501 µM], HP1b binding inh inconclusive, BAZ2B block 32µM*, JMJD2A Tudor inh 3.5µM* and PLK1 PBD block -8%.
Screening CC(C)Cc1csc(=S)[nH]1 returned PI5P4K alpha inh -2, HP1b binding inh 6%[57 µM], JMJD2A Tudor inh 4µM* and PLK1 PBD block inconclusive.
Cc1ccc(OCCN2C(=O)C(=O)c3cc(C)ccc32)cc1 was read as PI5P4K alpha inh -6, G9a block 25µM*, HP1b binding inh inconclusive, BAZ2B block 35µM*, JMJD2A Tudor inh 56µM* and PLK1 PBD block inconclusive.
C(=N\N1CCN(Cc2cccc3ccccc23)CC1)/c1ccco1 was read as PI5P4K alpha inh -4, G9a block 40µM*, HP1b binding inh 45µM*, BAZ2B block inconclusive, JMJD2A Tudor inh 56µM* and PLK1 PBD block -12%.
For O=[N+]([O-])c1cc(C(F)(F)F)ccc1NCC1CCCO1 (configuration not stated) the results were PI5P4K alpha inh -25, G9a block 6%, HP1b binding inh -9%, BAZ2B block -2%, JMJD2A Tudor inh inconclusive and PLK1 PBD block 6µM*.
O=S(=O)(CCN1CCCCC1)Oc1ccc(Cl)cc1Cl was read as PI5P4K alpha inh 0, G9a block inconclusive, HP1b binding inh 58%, BAZ2B block -2%, JMJD2A Tudor inh -11% and PLK1 PBD block 12µM*.
